A number with no mark means an inactive call.

Common to all, as to test: log2 ratio of Biotin-Ahx-Ub-VS probe labelling (fragment/DMSO); higher = less target engagement (more negative = stronger competition), active = hit call of the paper (q ≤ 0.05, log2 ratio ≤ -1)
Holding throughout (details): compound concentration: 200 uM; treatment time: 3 h

One test addresses T1, ALG13 (UniProt Q9NP73).
T1 sequence (whole entry): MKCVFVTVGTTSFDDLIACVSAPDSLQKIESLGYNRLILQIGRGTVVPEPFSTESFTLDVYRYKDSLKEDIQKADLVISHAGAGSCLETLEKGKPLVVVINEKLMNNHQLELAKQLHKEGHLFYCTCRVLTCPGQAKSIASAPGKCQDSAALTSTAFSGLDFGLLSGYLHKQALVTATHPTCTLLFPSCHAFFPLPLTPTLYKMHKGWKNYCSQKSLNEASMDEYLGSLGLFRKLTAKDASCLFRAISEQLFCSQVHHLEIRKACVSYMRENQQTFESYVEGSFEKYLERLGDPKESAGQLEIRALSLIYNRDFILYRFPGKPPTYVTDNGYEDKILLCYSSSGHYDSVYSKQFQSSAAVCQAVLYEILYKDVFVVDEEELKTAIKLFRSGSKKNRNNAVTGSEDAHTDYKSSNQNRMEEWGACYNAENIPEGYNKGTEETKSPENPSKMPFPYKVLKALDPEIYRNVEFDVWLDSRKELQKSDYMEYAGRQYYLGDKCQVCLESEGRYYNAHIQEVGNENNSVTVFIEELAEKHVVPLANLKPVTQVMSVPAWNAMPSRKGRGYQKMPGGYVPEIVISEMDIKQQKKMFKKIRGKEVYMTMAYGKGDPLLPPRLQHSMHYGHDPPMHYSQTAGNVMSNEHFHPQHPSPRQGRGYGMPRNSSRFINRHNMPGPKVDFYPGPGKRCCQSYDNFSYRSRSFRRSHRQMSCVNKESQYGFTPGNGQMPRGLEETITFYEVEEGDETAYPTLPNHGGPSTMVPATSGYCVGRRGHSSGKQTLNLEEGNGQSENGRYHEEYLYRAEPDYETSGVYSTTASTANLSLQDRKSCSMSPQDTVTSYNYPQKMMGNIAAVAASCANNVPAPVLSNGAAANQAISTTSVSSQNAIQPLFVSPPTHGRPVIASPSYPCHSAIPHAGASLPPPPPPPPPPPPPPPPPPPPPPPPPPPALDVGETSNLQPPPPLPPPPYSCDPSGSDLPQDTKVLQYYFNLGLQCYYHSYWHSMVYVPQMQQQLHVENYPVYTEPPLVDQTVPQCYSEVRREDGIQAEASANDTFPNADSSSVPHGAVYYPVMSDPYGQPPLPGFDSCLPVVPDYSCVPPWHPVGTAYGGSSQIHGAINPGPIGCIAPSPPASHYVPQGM
Summed up:
(§1)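 Triplicate samples of HEK293T lysate, 495 µg each, received fragment at 200 µM or vehicle for 3 h, followed by Biotin-Ahx-Ub-VS (0.5 µM final) for 1 h. After NeutrAvidin enrichment of labelled DUBs and LysC/trypsin digestion, peptides were run by diaPASEF LC-MS/MS. The values are average log2 fragment/vehicle ratios from global-median-normalised Spectronaut label-free quantities, tested by unpaired t-test on proteins having ≥2 unique peptides.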

For the next test, the target named is ATXN3 (UniProt P54252). In outline: as §1
A further test deals with T2, BAP1 (UniProt Q92560).
T2 sequence (whole entry): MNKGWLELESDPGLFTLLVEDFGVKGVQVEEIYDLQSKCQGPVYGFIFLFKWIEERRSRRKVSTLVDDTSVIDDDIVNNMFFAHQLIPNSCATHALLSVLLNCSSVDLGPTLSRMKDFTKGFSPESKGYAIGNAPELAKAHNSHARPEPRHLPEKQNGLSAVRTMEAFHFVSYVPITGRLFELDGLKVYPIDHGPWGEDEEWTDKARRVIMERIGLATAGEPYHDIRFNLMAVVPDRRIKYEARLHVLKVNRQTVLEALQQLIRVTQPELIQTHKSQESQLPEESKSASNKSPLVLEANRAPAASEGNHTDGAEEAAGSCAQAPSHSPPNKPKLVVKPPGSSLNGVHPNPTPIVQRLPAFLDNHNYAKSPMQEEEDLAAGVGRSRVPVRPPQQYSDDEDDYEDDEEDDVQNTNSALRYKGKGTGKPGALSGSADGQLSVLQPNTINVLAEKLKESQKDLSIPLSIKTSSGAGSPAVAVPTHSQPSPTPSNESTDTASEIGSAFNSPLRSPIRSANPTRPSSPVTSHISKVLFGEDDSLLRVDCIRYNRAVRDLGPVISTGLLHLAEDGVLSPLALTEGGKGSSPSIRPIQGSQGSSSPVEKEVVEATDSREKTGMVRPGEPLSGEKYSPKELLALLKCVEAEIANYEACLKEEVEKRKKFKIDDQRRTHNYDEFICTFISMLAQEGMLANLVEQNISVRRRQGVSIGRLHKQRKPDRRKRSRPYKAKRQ
Summed up:
as §1

For another test, the target named is EIF3F (UniProt O00303). In outline: as §1
The next test addresses EIF3H (UniProt O15372). Summed up: as §1
In the next test the target is T3, FAM105A (UniProt Q9NUU6).
T3 sequence (whole entry): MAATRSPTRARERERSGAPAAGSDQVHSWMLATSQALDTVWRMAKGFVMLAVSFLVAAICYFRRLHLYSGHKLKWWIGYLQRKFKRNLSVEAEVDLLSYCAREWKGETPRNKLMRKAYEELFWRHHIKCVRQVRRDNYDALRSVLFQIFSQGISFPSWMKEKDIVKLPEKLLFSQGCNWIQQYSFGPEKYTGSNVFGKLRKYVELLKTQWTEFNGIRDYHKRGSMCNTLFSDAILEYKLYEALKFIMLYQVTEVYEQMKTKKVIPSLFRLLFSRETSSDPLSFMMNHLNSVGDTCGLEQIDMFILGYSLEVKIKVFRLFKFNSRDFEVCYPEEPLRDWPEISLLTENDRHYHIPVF
Summed up:
as §1

For another test, the target named is OTUB1 (UniProt Q96FW1). Summed up:
as §1

The target in another test is T4, OTUD4 (UniProt Q01804).
T4 sequence (whole entry): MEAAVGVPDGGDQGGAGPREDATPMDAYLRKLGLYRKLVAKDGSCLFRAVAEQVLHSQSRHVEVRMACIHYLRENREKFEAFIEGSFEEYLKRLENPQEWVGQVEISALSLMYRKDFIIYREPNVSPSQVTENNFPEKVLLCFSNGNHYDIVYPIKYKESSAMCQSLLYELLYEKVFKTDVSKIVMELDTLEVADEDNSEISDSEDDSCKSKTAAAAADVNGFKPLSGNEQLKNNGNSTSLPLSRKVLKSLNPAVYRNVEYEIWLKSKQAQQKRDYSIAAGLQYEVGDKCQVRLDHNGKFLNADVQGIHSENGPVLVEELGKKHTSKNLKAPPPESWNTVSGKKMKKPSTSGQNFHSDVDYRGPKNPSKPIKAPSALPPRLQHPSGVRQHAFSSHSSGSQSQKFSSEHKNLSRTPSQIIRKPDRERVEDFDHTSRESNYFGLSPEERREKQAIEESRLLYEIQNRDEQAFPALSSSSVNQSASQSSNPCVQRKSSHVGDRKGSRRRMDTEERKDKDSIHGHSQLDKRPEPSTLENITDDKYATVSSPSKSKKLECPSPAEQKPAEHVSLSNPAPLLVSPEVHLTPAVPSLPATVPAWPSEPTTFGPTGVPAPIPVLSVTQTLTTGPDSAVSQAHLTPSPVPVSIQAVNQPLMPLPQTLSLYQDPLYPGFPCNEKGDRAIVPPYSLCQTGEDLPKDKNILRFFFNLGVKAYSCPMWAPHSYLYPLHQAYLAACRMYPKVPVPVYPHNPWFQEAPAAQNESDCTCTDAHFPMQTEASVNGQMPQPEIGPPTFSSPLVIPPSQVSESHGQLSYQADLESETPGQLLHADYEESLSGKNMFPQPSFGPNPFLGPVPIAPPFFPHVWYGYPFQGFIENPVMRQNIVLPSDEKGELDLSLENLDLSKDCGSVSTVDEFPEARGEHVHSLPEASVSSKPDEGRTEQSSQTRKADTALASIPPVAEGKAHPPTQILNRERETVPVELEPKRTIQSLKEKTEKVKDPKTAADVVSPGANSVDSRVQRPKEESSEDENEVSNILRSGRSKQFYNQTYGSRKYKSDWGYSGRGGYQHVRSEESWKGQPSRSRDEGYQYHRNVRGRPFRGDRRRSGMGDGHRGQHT
Summed up:
as §1

The next test concerns the target T5, OTUD5 (UniProt Q96G74).
T5 sequence (whole entry): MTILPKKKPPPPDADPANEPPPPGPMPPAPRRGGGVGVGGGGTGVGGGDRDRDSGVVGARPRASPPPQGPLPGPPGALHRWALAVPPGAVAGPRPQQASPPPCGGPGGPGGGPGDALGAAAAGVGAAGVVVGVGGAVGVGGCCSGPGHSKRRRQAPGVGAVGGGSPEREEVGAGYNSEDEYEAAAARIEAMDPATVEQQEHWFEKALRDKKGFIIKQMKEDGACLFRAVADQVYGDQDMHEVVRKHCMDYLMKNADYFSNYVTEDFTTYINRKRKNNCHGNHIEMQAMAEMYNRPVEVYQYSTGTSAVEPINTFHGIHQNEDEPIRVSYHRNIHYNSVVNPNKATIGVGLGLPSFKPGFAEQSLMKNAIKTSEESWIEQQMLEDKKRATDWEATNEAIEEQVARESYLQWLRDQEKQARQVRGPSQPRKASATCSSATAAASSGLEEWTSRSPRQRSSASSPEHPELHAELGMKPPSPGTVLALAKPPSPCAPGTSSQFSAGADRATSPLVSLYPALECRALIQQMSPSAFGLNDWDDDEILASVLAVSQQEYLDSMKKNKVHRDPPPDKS
Summed up: as §1

OTUB1, sequence (Q96FW1 whole entry): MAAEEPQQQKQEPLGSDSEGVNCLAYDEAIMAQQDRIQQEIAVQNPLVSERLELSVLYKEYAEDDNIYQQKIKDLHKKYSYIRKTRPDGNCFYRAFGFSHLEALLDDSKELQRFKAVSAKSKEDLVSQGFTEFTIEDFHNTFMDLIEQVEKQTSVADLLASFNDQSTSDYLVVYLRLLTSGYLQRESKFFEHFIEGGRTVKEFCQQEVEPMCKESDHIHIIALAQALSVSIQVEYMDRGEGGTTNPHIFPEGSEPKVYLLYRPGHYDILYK
ATXN3, sequence (P54252 whole entry): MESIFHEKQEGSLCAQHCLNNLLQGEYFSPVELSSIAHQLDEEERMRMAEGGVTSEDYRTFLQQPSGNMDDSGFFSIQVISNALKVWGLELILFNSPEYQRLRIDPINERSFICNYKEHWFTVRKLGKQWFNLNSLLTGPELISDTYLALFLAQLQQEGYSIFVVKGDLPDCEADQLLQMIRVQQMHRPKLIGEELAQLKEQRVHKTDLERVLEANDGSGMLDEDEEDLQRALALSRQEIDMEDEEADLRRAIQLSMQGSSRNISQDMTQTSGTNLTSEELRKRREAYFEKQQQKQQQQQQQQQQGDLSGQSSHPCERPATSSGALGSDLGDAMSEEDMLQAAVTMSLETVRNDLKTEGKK
EIF3H, sequence (O15372 whole entry): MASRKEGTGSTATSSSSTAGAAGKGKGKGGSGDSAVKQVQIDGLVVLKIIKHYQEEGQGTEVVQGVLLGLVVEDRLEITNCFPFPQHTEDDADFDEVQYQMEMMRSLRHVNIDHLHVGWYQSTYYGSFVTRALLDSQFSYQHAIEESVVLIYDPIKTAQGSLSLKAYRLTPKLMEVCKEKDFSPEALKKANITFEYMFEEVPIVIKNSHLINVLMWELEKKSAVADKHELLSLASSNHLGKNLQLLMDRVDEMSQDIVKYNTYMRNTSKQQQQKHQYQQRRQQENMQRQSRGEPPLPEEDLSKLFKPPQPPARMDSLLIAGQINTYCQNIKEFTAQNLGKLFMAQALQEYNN
EIF3F, sequence (O00303 whole entry): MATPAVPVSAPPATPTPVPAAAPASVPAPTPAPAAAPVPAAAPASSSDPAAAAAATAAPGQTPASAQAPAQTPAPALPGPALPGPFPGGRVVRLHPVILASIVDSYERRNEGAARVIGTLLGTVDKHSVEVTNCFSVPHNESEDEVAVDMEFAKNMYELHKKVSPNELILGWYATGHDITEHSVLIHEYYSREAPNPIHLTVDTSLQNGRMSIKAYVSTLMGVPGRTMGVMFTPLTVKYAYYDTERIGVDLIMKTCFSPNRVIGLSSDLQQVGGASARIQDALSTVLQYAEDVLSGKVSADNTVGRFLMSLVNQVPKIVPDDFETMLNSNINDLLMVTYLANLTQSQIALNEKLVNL

As for `Cc1ncsc1CCNC(=O)CCl`, the “log2 ratio of Biotin-Ahx-Ub-VS probe labelling” value (shortened to “log2 ratio”) with ALG13 is -1.18 (active); with ATXN3, 0.0484; with BAP1, -0.27; in the test with EIF3F it was 0.501; in the test with EIF3H, 0.195; in the test with FAM105A, 0.185. Besides, the “log2 ratio” value in the test with OTUB1 was 0.885; in the test with OTUD4, -0.271; with OTUD5, 0.163.

Consider `O=C(CCl)N1CCN(C(=O)N2CCCCC2)CC1`, for which the “log2 ratio” value was -1.37 (active) in the test with ALG13; -1.81 (active) in the test with ATXN3; -1.46 (active) in the test with BAP1; -0.507 with EIF3F; 0.266 with EIF3H; -0.215 with FAM105A. Further, the “log2 ratio” value with OTUB1 is -0.524; in the test with OTUD4, -0.638; with OTUD5, -1.13 (active).

`O=C(CCl)N1CCN(c2nc3ccccc3o2)CC1`: the “log2 ratio” value with ALG13 is 0.254; in the test with ATXN3, -1.05 (active); with BAP1, -1.05 (active); with EIF3F, -0.704; with EIF3H, -0.664; with FAM105A, 0.0333. The “log2 ratio” value in the test with OTUB1 is 0.0507; with OTUD4, -0.141; with OTUD5 it was -0.83.

Consider `CN(C)S(=O)(=O)c1ccccc1CNC(=O)CCl`, for which the “log2 ratio” value is 0.242 in the test with ALG13; -0.137 in the test with ATXN3; -1.09 (active) in the test with BAP1; -0.0947 with EIF3F; 0.29 with EIF3H; -0.0283 with FAM105A. The “log2 ratio” value with OTUB1 is -0.0251; with OTUD4, -0.249; in the test with OTUD5 it was -0.29.

`CC(NC(=O)CCl)c1cccc2ccccc12` (stereo not drawn): the “log2 ratio” value with ALG13 was 0.0911; with ATXN3, -0.129; with BAP1, -4.13 (active); in the test with EIF3F, -0.0141; with EIF3H, -0.0531; with FAM105A, -0.022. Also, the “log2 ratio” value with OTUB1 is -0.352; in the test with OTUD4 it was -1.01 (active); with OTUD5, -0.234.

In the case of `COc1ccc(CN(C)C(=O)CCl)cc1`, the “log2 ratio” value is -0.466 with ALG13; -0.667 with ATXN3; -1.65 (active) in the test with BAP1; -0.171 with EIF3F; 0.0709 with EIF3H; 0.32 with FAM105A. For the same compound, the “log2 ratio” value with OTUB1 is -0.0239; with OTUD4, -0.413; with OTUD5, -0.536.

Take `Cc1ccc(-c2nnc(C)[nH]2)c(NC(=O)CCl)c1`: the “log2 ratio” value with ALG13 is 0.0249; in the test with ATXN3, -0.0255; with BAP1, -4.24 (active); with EIF3F it was -0.316; in the test with EIF3H, 0.0246; with FAM105A, -0.276. Besides, the “log2 ratio” value is 0.149 with OTUB1, -0.353 in the test with OTUD4 and -0.237 in the test with OTUD5.

Source of the values: the supplement of paper PMC11732987, “Enantioselective OTUD7B fragment discovery through chemoproteomics screening and high-throughput optimisation” (Communications Chemistry, 2025).
